The panel holds about 83,000 compounds, 20% with a hit somewhere; the sample as a whole holds those more often.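 Plates (96-well) were seeded with cells, treated with compound at one concentration, and incubated for 48 hours before percent growth was determined.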 Unmarked numbers belong to inactive results. Activity calls are given as the source filed them. How the source made its calls: active means growth percent below 10; inactive means the rest.
Legend:
Assay in all cases: NCI-60 one-dose screen, 48 h (100 = growth as untreated, 0 = no growth, -100 = all killed)
Conditions in all cases: 10 µM unless noted
[1] = test system: T-47D breast
[2] = test system: BT-549 breast
[3] = test system: MDA-MB-435 melanoma
[4] = test system: SW-620 colon
[5] = test system: MCF7 breast
[6] = test system: HCT-116 colon
[7] = test system: HCC-2998 colon
[8] = test system: KM12 colon

Structure (SMILES) | growth [1] | growth [2] | growth [3] | growth [4] [%] | growth [5] | growth [6] | growth [7] | growth [8]
CN(CCCN(C)CCC1CCCCC1)CCC1CCCCC1 | 17.9% | 39.2% | -26.1% (active) | 75.2 | -47.4% (active) | 47.2% | -30.1% (active) | 46.7%
CC(=O)NC(CCC(=O)c1ccccc1)C(=O)O (stereo unspecified) | 83.3% | 76.9% | 99.2% | 100 | 89.4% | 80.2% | 108% | 103%
CCCCCCCCCCCCCCCCCC(=O)NCCNC(=O)CCCCCCCCCCCCCCCCC | 78.6% | 105% | 94.2% | 102 | 71.6% | 70.2% | 82.1% | 96.4%
COc1cc(CC#N)c([N+](=O)[O-])cc1OC | 105% | 105% | 111% | 119 | 102% | 93.5% | 108% | 104%
COc1cc(-c2ccc(NC(=O)CC(C)=O)c(OC)c2)ccc1NC(=O)CC(C)=O | 108% | 83.6% | 105% | 104 | 106% | 105% | 100% | 106%
CCCCCC/C=C\CCCCCCCCCc1cc(O)cc(OC)c1O | -61.8% (active) | 3.38% (active) | 13.3% | 14.9 | 6.81% (active) | 5.45% (active) | 35.7% | 12.5%
C[n+]1cc2cc3c(cc2c2ccccc21)OCO3 | 39.8% | 20% | 64.9% | 56.5 | 24.5% | 40.3% | 54.7% | 12.9%
Clc1cccc(Cl)c1CSc1nc2ccccc2n2cccc12 | 25.1% | 98.7% | 66.8% | 97 | 17% | 86.9% | 109% | 84.4%
C=CCNC(=S)N/C=C(/C(=O)c1ccccc1)c1ccccc1 | 99.4% | 98.2% | 98.6% | 98.9 | 97.6% | 115% | 105% | 104%
O=C(NCc1ccccc1)/C(=C/c1ccccc1)NC(=O)c1ccccc1 | 110% | 98.6% | 113% | 102 | 96.6% | 107% | 102% | 101%
O=C(O)c1cccc(-n2ncc(Cl)c(Cl)c2=O)c1 | 102% | 105% | 93.2% | 113 | 74.8% | 105% | 108% | 77.2%
CCOC(=N)CC(=O)Nc1cccc(C)c1Cl | 95% | 103% | 98.6% | 94.9 | 89.5% | 96.3% | 102% | 96.7%
CCOC(=O)C(COS(C)(=O)=O)(COS(C)(=O)=O)C(=O)OCC | 103% | 106% | 104% | 110 | 98.7% | 104% | 106% | 107%
CC(=O)/C(C)=N\OC(=O)Nc1ccccc1 | 94.4% | 101% | 103% | 107 | 93.5% | 102% | 94.7% | 101%
COc1ccc(C(=O)/C(=N/Nc2ccccc2)c2ccc(OC)cc2)cc1 | 87% | 103% | 94.1% | 93.5 | 95.2% | 78.5% | 95.2% | 90%
CC(C)Sc1ncnc2nc[nH]c12 | 100% | 121% | 97.4% | 108 | 98.1% | 103% | 108% | 128%
CCCOCc1cn[nH]n1 | 105% | 109% | 105% | 109 | 103% | 107% | 104% | 106%
CC(=O)c1cccc(N(C)S(=O)(=O)c2ccc(C)cc2)c1 | 87.8% | 82.8% | 8.55% (active) | 81.7 | 60.5% | 94% | 82.6% | 49.8%
CC(=O)c1cccs1 | 90% | 97% | 109% | 108 | 94.6% | 97.4% | 98.4% | 102%

Structure (SMILES) | growth [1] | growth [2] | growth [3] | growth [4] [%] | growth [5] | growth [6] | growth [7] | growth [8]
NNC(=O)CCCCl | 100% | 119% | 108% | 105 | 98.4% | 108% | 102% | 102%
Cc1ccccc1CC(N)C(=O)O (stereo unspecified) | 103% | 106% | 108% | 121 | 104% | 106% | 117% | 119%
Cc1[nH]c(=S)[nH]c(=O)c1C | 115% | 99.7% | 105% | 109 | 101% | 110% | 103% | 108%
Cc1cc2c3ccc(C)[n+](C)c3ccc2n1C | 74.5% | 16.8% | 52% | 15.1 | 57% | 29.4% | 22.2% | 5.81% (active)
C=C1SC(=Nc2c(C)cccc2C)N(c2nc(Cl)nc(Cl)n2)C12CCCCC2 | 101% | 91.6% | 93.5% | 112 | 103% | 93.7% | 111% | 103%
CCc1ccccc1C(=O)N(CC)CC | 92.8% | 102% | 104% | 105 | 91% | 92.9% | 104% | 103%
CC(C)c1ccc(C(=O)OCCCl)cc1 | 91.1% | 100% | 95.9% | 106 | 92.6% | 82.4% | 98.9% | 115%
O=[N+]([O-])c1c(O)c(CNCCCO)cc(CNCCCO)c1O | 113% | 119% | 111% | 96.3 | 112% | 97.4% | 106% | 138%
C/C(O)=C(/C=N/C(=S)Nc1ccccc1)C(=O)Nc1ccccc1C | 79.6% | 107% | 111% | 106 | 94.9% | 109% | 109% | 100%
NNC(=O)N/N=C1\C(=O)N(c2nccs2)C(=O)C(=O)C1c1nc2ccccc2s1 (stereo unspecified) | 77.1% | 99.1% | 109% | 96.1 | 98.5% | 88.7% | 93.2% | 100%
NC(=O)OCCO | 94.4% | 94.9% | 111% | 106 | 92.9% | 90.6% | 97.9% | 98.7%
CCOc1ccc(C(=O)NCC(C)C)cc1 | 89.1% | 98.3% | 96.8% | 91.7 | 93.5% | 101% | 114% | 101%
CC(=O)NCNC(C)=O | 108% | 100% | 107% | 107 | 94% | 104% | 113% | 117%
S=C=Nc1ccc2ccccc2c1 | 108% | 96.2% | 101% | 105 | 101% | 103% | 95.7% | 104%
CCNc1ncnc2[nH]ncc12 | 103% | 84.3% | 102% | 99.2 | 93.3% | 105% | 106% | 103%
CN1CCCN(C(c2ccccc2)c2ccc(Br)cc2)CC1 (stereo unspecified) | 103% | 63.3% | -29.3% (active) | 49.6 | 37.5% | 21.4% | 95.9% | 63.9%
O=C(O)CC1=CCCCC1 | 109% | 96.1% | 101% | 98.2 | 96.7% | 104% | 94.3% | 98%
COC1CC(OC(=O)c2ccc([N+](=O)[O-])cc2)C(COC(=O)c2ccc([N+](=O)[O-])cc2)O1 (stereo unspecified) | 104% | 116% | 97.7% | 99.7 | 91.5% | 105% | 112% | 109%
